Laboratory results: PubChem BioAssay AID588651 (The Scripps Research Institute Molecular Screening Center, 2011)
Active and inactive are the calls of the source. No stated cut-off is given here; in the data, active means inhibition above about 65%; inactive means the rest.

The molecules below were run on Antitargets (assay: Fam108b inhibition by ABPP, late-stage follow-up, biochemical, gel-based ABPP, recombinant soluble Fam108b, HTS hits, complex proteome (AID 588651;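 further: Fam108b spiked into mouse brain membrane proteome; tested at 20 µM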)). Details: FP-rhodamine labeling in proteome.
`Cc1nc2scc(-c3ccc(Cl)cc3)c2c(=O)o1` was tested, and the outcome was “inactive”.
For `Cc1ccc(S(=O)(=O)Nc2ccccc2C(=O)Nc2nc(-c3ccc(F)cc3)cs2)cc1`, the outcome was “inactive”.
`CCNc1ccc2noc3c2c1C(=O)c1ccccc1-3` was tested, and the outcome was “inactive”.
For `Cc1ccc(S(=O)(=O)N=C2C=C(Sc3ncn[nH]3)C(=O)c3ccccc32)cc1`, the outcome was “inactive”.
`COc1cc2c(cc1NC(=O)Nc1ccccc1)oc1ccccc12` was tested, and the outcome was “inactive”.
With `CC1=CC(=O)c2c(O)ccc(O)c2C1=O` the outcome was “inactive”.
With `Brc1ccc(-c2csc(Nc3nc(-c4ccc(Br)cc4)cs3)n2)cc1` the outcome was “inactive”.
In the case of `O=c1oc(-c2ccccc2Cl)nc2ccsc12`, the outcome is reported as “inactive”.
`Cc1[nH]c2ccccc2c1C=NNC(=O)c1cccc(S(=O)(=O)Nc2cccc(C(F)(F)F)c2)c1` was tested, and the outcome was “inactive”.
For `Cc1cc(C)nc(SCc2ccc(C(=O)NN=Cc3cccc(O)c3O)cc2)n1`, the outcome was “active”.
`Cc1cc(C(C#N)c2ccc(Cl)cc2)c(Cl)cc1NC(=O)c1cc(I)cc(I)c1O` (configuration not stated) was tested, and the outcome was “inactive”.
`O=C(Nc1cccc(-c2csc(Nc3ccc(Cl)cc3)n2)c1)c1cc([N+](=O)[O-])cc(C(F)(F)F)c1` was tested, and the outcome was “inactive”.
With `Cc1ccccc1NC1=C/C(=N\S(=O)(=O)c2cccs2)c2ccccc2C1=O` the outcome was “inactive”.
`O=C(Nc1cccc(C(F)(F)F)c1)Nc1ccc(N2CCCC2)c(S(=O)(=O)Nc2ccccc2Cl)c1` was tested, and the outcome was “active”.
With `N=c1oc2cc(O)ccc2cc1C(=O)Nc1ccc(Br)cc1` the outcome was “inactive”.
For `O=C1NC(=S)/C(=C\c2ccc(-c3ccccc3Cl)o2)S1`, the outcome was “inactive”.
`O=C(Nc1ccc(-c2csc(Nc3ccc(Cl)cc3)n2)cc1)c1cccc(C(F)(F)F)c1` was tested, and the outcome was “active”.
